# Results taken from the supplement of paper PMC8728848.
# The entries come from a sample that favours the strongest signals as a whole.
# B1: MtEccB1 (Mycobacterium tuberculosis H37Rv), O69734 (protein)
# chain: MGLRLTTKVQVSGWRFLLRRLEHAIVRRDTRMFDDPLQFYSRSIALGIVVAVLILAGAALLAYFKPQGKLGGTSLFTDRATNQLYVLLSGQLHPVYNLTSARLVLGNPANPATVKSSELSKLPMGQTVGIPGAPYATPVSAGSTSIWTLCDTVARADSTSPVVQTAVIAMPLEIDASIDPLQSHEAVLVSYQGETWIVTTKGRHAIDLTDRALTSSMGIPVTARPTPISEGMFNALPDMGPWQLPPIPAAGAPNSLGLPDDLVIGSVFQIHTDKGPQYYVVLPDGIAQVNATTAAALRATQAHGLVAPPAMVPSLVVRIAERVYPSPLPDEPLKIVSRPQDPALCWSWQRSAGDQSPQSTVLSGRHLPISPSAMNMGIKQIHGTATVYLDGGKFVALQSPDPRYTESMYYIDPQGVRYGVPNAETAKSLGLSSPQNAPWEIVRLLVDGPVLSKDAALLEHDTLPADPSPRKVPAGASGAP
# Key:
# Experiment in all cases: glycan array binding signal (z-score within array); higher = stronger binding
# Settings in all cases: glycan notation: IUPAC condensed, linker removed
# Gal(b1-6)Gal = molecular target: Gal(b1-6)Gal
# Summary of the method: (§1)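 The binding signal is a Z-score computed within each array and averaged over linkers. Arrays of the same protein sequence at different concentrations or buffers were also averaged together. Data originate from 3228 arrays in the Consortium for Functional Glycomics database, kept only where the protein sequence was available.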
# Gal3S6S(b1-4)GlcNAc = molecular target: Gal3S6S(b1-4)GlcNAc
# Summary of the method: as §1
# Gal3S6S(b1-4)GlcNAc6S = molecular target: Gal3S6S(b1-4)GlcNAc6S
# Summary of the method: as §1
# Gal4S6S(b1-4)GlcNAc = molecular target: Gal4S6S(b1-4)GlcNAc
# Summary of the method: as §1
# Gal6S(b1-4)Glc = molecular target: Gal6S(b1-4)Glc
# Summary of the method: as §1
# [1] = molecular target: GlcA3S(b1-3)Gal(b1-4)GlcNAc(b1-2)Man
# Summary of the method: as §1
# [2] = molecular target: GlcNAc(a1-4)Gal(b1-4)GlcNAc(b1-3)Gal(b1-4)GlcNAc
# Summary of the method: as §1
# [3] = molecular target: GlcNAc(b1-2)[GlcNAc(b1-4)]Man(a1-3)[GlcNAc(b1-2)Man(a1-6)]Man(b1-4)GlcNAc(b1-4)GlcNAc
# Summary of the method: as §1
# [4] = molecular target: GlcNAc(b1-3)Gal(b1-4)GlcNAc(b1-3)Gal(b1-4)GlcNAc(b1-3)Gal(b1-4)GlcNAc(b1-3)Gal(b1-4)GlcNAc(b1-2)[GlcNAc(b1-3)Gal(b1-4)GlcNAc(b1-3)Gal(b1-4)GlcNAc(b1-3)Gal(b1-4)GlcNAc(b1-3)Gal(b1-4)GlcNAc(b1-6)]Man(a1-6)[GlcNAc(b1-3)Gal(b1-4)GlcNAc(b1-3)Gal(b1-4)GlcNAc(b1-3)Gal(b1-4)GlcNAc(b1-3)Gal(b1-4)GlcNAc(b1-2)Man(a1-3)]Man(b1-4)GlcNAc(b1-4)[Fuc(a1-6)]GlcNAc
# Summary of the method: as §1
# [5] = molecular target: GlcNAc(b1-3)[GlcNAc(b1-6)]Gal(b1-4)GlcNAc
# Summary of the method: as §1
# [6] = molecular target: Man(a1-2)Man(a1-2)Man(a1-3)Man
# Summary of the method: as §1
# [7] = molecular target: Man(a1-3)[Man(a1-6)]Man(b1-4)GlcNAc(b1-4)[Fuc(a1-6)]GlcNAc
# Summary of the method: as §1
# [8] = molecular target: Neu5Ac(a2-3)Gal(b1-3)GalNAc(b1-4)[Neu5Ac(a2-3)]Gal(b1-4)Glc
# Summary of the method: as §1
# [9] = molecular target: Neu5Ac(a2-3)Gal(b1-3)GlcNAc(b1-6)GalNAc
# Summary of the method: as §1
# [10] = molecular target: Neu5Ac(a2-3)Gal(b1-3)[Fuc(a1-4)]GlcNAc(b1-3)Gal(b1-4)[Fuc(a1-3)]GlcNAc
# Summary of the method: as §1
# [11] = molecular target: Neu5Ac(a2-3)Gal(b1-3)]Neu5Ac(a2-3)Gal(b1-4)]GlcNAc
# Summary of the method: as §1
# [12] = molecular target: Neu5Ac(a2-3)Gal(b1-4)GlcNAc(b1-2)Man(a1-3)[GlcNAc(b1-4)][Neu5Ac(a2-3)Gal(b1-4)GlcNAc(b1-2)Man(a1-6)]Man(b1-4)GlcNAc(b1-4)GlcNAc
# Summary of the method: as §1
# [13] = molecular target: Neu5Ac(a2-3)Gal(b1-4)GlcNAc(b1-2)Man(a1-3)[Neu5Ac(a2-3)Gal(b1-4)GlcNAc(b1-2)Man(a1-6)]Man(b1-4)GlcNAc(b1-4)GlcNAc
# Summary of the method: as §1
# [14] = molecular target: Neu5Ac(a2-3)Gal(b1-4)GlcNAc(b1-3)Gal(b1-4)GlcNAc(b1-3)Gal(b1-4)GlcNAc(b1-2)Man(a1-3)[Neu5Ac(a2-3)Gal(b1-4)GlcNAc(b1-3)Gal(b1-4)GlcNAc(b1-3)Gal(b1-4)GlcNAc(b1-2)Man(a1-6)]GalNAc
# Summary of the method: as §1
# [15] = molecular target: Neu5Ac(a2-3)Gal(b1-4)GlcNAc6S
# Summary of the method: as §1
# [16] = molecular target: Neu5Ac(a2-3)Gal(b1-4)[Fuc(a1-3)]GlcNAc(b1-3)GalNAc
# Summary of the method: as §1
# [17] = molecular target: Neu5Ac(a2-6)Gal(b1-4)GlcNAc(b1-2)Man(a1-6)[Man(a1-3)]Man(b1-4)GlcNAc(b1-4)GlcNAc
# Summary of the method: as §1
# [18] = molecular target: Neu5Ac(a2-6)Gal(b1-4)GlcNAc(b1-2)[Neu5Ac(a2-6)Gal(b1-4)GlcNAc(b1-6)]Man(a1-6)[Neu5Ac(a2-6)Gal(b1-4)GlcNAc(b1-2)Man(a1-3)][GlcNAc(b1-4)]Man(b1-4)GlcNAc(b1-4)GlcNAc
# Summary of the method: as §1
# [19] = molecular target: Neu5Ac(a2-6)Gal(b1-4)GlcNAc(b1-3)Gal(b1-4)GlcNAc(b1-3)Gal(b1-4)GlcNAc(b1-2)Man(a1-3)[Neu5Ac(a2-6)Gal(b1-4)GlcNAc(b1-3)Gal(b1-4)GlcNAc(b1-3)Gal(b1-4)GlcNAc(b1-2)Man(a1-6)]GalNAc
# Summary of the method: as §1
# Neu5Ac(a2-6)GalNAc = molecular target: Neu5Ac(a2-6)GalNAc
# Summary of the method: as §1
# [20] = molecular target: Neu5Ac(a2-8)Neu5Ac(a2-3)[GalNAc(b1-4)]Gal(b1-4)Glc
# Summary of the method: as §1
# [21] = molecular target: Neu5Gc(a2-3)Gal(b1-4)GlcNAc
# Summary of the method: as §1
# [22] = molecular target: Neu5Gc(a2-3)Gal(b1-4)[Fuc(a1-3)]GlcNAc
# Summary of the method: as §1
# [23] = molecular target: Neu5Gc(b2-6)Gal(b1-4)GlcNAc
# Summary of the method: as §1
binder,measurement,setting,value
B1,glycan array binding signal (z-score),Gal(b1-6)Gal,-0.836
same,glycan array binding signal (z-score),Gal3S6S(b1-4)GlcNAc,0.192
same,glycan array binding signal (z-score),Gal3S6S(b1-4)GlcNAc6S,3.9
same,glycan array binding signal (z-score),Gal4S6S(b1-4)GlcNAc,3.03
same,glycan array binding signal (z-score),Gal6S(b1-4)Glc,0.586
same,glycan array binding signal (z-score),[1],-1.14
same,glycan array binding signal (z-score),[2],0.812
same,glycan array binding signal (z-score),[3],-0.488
same,glycan array binding signal (z-score),[4],3.92
same,glycan array binding signal (z-score),[5],-0.11
same,glycan array binding signal (z-score),[6],-1.02
same,glycan array binding signal (z-score),[7],0.339
same,glycan array binding signal (z-score),[8],3.37
same,glycan array binding signal (z-score),[9],-0.342
same,glycan array binding signal (z-score),[10],0.263
same,glycan array binding signal (z-score),[11],0.038
same,glycan array binding signal (z-score),[12],4.06
same,glycan array binding signal (z-score),[13],-1.57
same,glycan array binding signal (z-score),[14],2.66
same,glycan array binding signal (z-score),[15],1.54
same,glycan array binding signal (z-score),[16],0.588
same,glycan array binding signal (z-score),[17],0.711
same,glycan array binding signal (z-score),[18],-0.566
same,glycan array binding signal (z-score),[19],2.47
same,glycan array binding signal (z-score),Neu5Ac(a2-6)GalNAc,-0.143
same,glycan array binding signal (z-score),[20],0.156
same,glycan array binding signal (z-score),[21],-0.509
same,glycan array binding signal (z-score),[22],0.844
same,glycan array binding signal (z-score),[23],-0.779
